Values joined by “and” are separate entries in the source; they are usually repeats but may differ in a detail not shown here. Equal values may be shown once. Results filed as inconclusive are left out. Active and inactive are the calls of the source.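 How the source made its calls, unless noted: active means normalized viability below 100% at a tested concentration; inactive means the rest.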

The text below walks through data of PubChem BioAssay.

Assay [1] can be described thus: growth inhibition of DIPG glioma cells, dose response, cell-based, SU-DIPG-XVII, MIPE5.0, CellTiter-Glo, qHTS (AID 1347060; cut-off not given, nearly all actives have AC50 up to about 26 µM;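 on AC50: cells exposed to compound for 48 hours before viability readout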). To be noted: SU-DIPG-XVII viability, CellTiter-Glo ATP luminescence.
The nature of assay [2]: growth inhibition of DIPG glioma cells, dose response, cell-based, JHH-DIPG-1, MIPE4.0, CellTiter-Glo, qHTS (AID 1347062; cut-off not given, nearly all actives have AC50 up to about 27 µM;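 on AC50: cells exposed to compound for two days before readout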). Conditions: JHH-DIPG-1 viability, CellTiter-Glo ATP luminescence.
Assay [3] is described as follows: growth inhibition of DIPG glioma cells, dose response, cell-based, SU-DIPG-XIII, MIPE5.0, CellTiter-Glo, qHTS (AID 1347064; cut-off not given, nearly all actives have AC50 up to about 23 µM). To be noted: SU-DIPG-XIII viability, CellTiter-Glo ATP luminescence.
Assay [4] can be described thus: viability loss in pontine glioma line – cell-based, SU-DIPG-XXV, MIPE5.0, CellTiter-Glo, qHTS, dose response (AID 1347065; cut-off not given, nearly all actives have AC50 up to about 26 µM;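 further: cells exposed to compound for 48 hours before ATP readout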). To be noted: CellTiter-Glo ATP luminescence.
Assay [5] in a line: SU-DIPG-VI glioma cell viability, MIPE4.0 library, CellTiter-Glo luminescence, qHTS (AID 1347066; cut-off not given, nearly all actives have AC50 up to about 30 µM;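 further: cells exposed to compound for 48 hours before readout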). Conditions: CellTiter-Glo ATP luminescence.
The nature of assay [6]: JHH-DIPG-1 glioma cell viability, MIPE5.0 library, CellTiter-Glo luminescence, qHTS (AID 1347067; cut-off not given, nearly all actives have AC50 up to about 26 µM;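 further: cells exposed to compound for 48 hours before readout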). To be noted: JHH-DIPG-1 glioma viability, CellTiter-Glo ATP luminescence.
A short description of assay [7]: SU-DIPG-XXV glioma cell viability, MIPE5.0 library, qHTS (AID 1347068; cut-off not given, nearly all actives have IC50 up to about 30 µM).
Assay [8] in a line: sensitizers of A549 cells to miR-34 induction, primary screen, imaging, A549 dox-inducible miR-34, nuclei and caspase counts (AID 1347080;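 active means compounds whose cell count with miR-34 switched on is under 0.7 times the count with it off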). Conditions: A549 miR-34 inducible, Hoechst nuclei count, 48 h.
The nature of assay [9]: modifiers of HSF1 nuclear foci, imaging, Selleck Cancer Library (AID 1347162; in the data active means plate-normalised HSF1 focus index below about 0.46). Conditions: human cells, at 10 µM; SSMD: measured here: HSF1 foci SSMD mean; cell count: measured here: cell number; plate-normalised HSF1 focus index: stronger effect = lower value.
A short description of assay [10]: survival rescue of mitochondrial mutant cells in low glucose, primary screen, MELAS cybrids, Rieske KO mouse fibroblasts, CellTiter-Glo (AID 1508586;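 active means mean z-score across replicates of 1.96 or higher in either the MELAS or the Rieske mutant cell line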;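 further: z relative to plate mean and SD of compound and empty wells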).
The nature of assay [11]: ovarian cancer cell viability with rucaparib, profiling panel, oncology-focused library, rucaparib conditional (AID 1508598). To be noted: patient-derived ovarian cancer cells, CellTiter-Glo viability, 144 h, stronger effect = lower value.
The mark [12] stands for this setting: stronger effect = lower value, cell number ratio, induced over uninduced.
The mark [13] stands for this setting: measured here: relative caspase fold change +Dox/-Dox.
The mark [14] stands for this setting: measured here: total cells with miR-34 induction, stronger effect = lower value.
[15] abbreviates: measured here: total cells without miR-34 induction.
The mark [16] stands for this setting: MELAS cybrid survival, CellTiter-Glo 48 h, stronger effect = higher value.
[17] abbreviates: Rieske KO mouse fibroblast survival, CellTiter-Glo 72 h.

Turning to `CS(=O)(=O)c1ccc(C(=O)Nc2ccc(Cl)c(-c3ccccn3)c2)c(Cl)c1`, the molecule was called inactive in [1], in [2], in assay [3], in [4], in [5] and in assay [6]. The molecule was called inactive in [7]. Further, the fold change in [8] (setting [12]) is 0.865 (inactive) and 0.901 (inactive); in assay [8] (setting [13]), 0.712 and 0.902. Besides, the cell count in assay [8] (setting [14]) was 8790 and 6720; in assay [8] (setting [15]) it was 10200 and 7460; in assay [9] it was 7240. The molecule also came in with an SSMD in assay [9] of 2.58. In addition, in assay [9], the plate-normalised HSF1 focus index is 1.15 (inactive). For the same molecule, the z-score was 0.265 (inactive) and -0.383 (inactive) in [10] (setting [16]); 0.641 and 0.534 in assay [10] (setting [17]). Further, the viability in [11] (at 0.000305 µM, OCI-C5x cells, with rucaparib 10 µM, 100% = cells with rucaparib alone) is 124% (inactive); in assay [11] (at 0.000305 µM, OCI-C5x cells, without rucaparib), 125% (inactive); in [11] (at 0.000305 µM, OCI-P5x cells, with rucaparib 20 µM, 100% = cells with rucaparib alone) it was 92.5% (active); in [11] (at 0.000305 µM, OCI-P5x cells, without rucaparib), 106% (inactive); in assay [11] (at 0.00122 µM, OCI-C5x cells, with rucaparib 10 µM, 100% = cells with rucaparib alone), 126% (inactive); in assay [11] (at 0.00122 µM, OCI-C5x cells, without rucaparib), 125% (inactive). Besides, the viability in [11] (at 0.00122 µM, OCI-P5x cells, with rucaparib 20 µM, 100% = cells with rucaparib alone) is 103% (inactive); in [11] (at 0.00122 µM, OCI-P5x cells, without rucaparib), 102% (inactive); in assay [11] (at 0.00488 µM, OCI-C5x cells, with rucaparib 10 µM, 100% = cells with rucaparib alone), 125% (inactive); in [11] (at 0.00488 µM, OCI-C5x cells, without rucaparib) it was 124% (inactive); in assay [11] (at 0.00488 µM, OCI-P5x cells, with rucaparib 20 µM, 100% = cells with rucaparib alone), 106% (inactive); in [11] (at 0.00488 µM, OCI-P5x cells, without rucaparib), 97.6% (active). Besides, the viability in assay [11] (at 0.0195 µM, OCI-C5x cells, with rucaparib 10 µM, 100% = cells with rucaparib alone) was 115% (inactive); in [11] (at 0.0195 µM, OCI-C5x cells, without rucaparib) it was 117% (inactive); in [11] (at 0.0195 µM, OCI-P5x cells, with rucaparib 20 µM, 100% = cells with rucaparib alone), 107% (inactive); in assay [11] (at 0.0195 µM, OCI-P5x cells, without rucaparib), 102% (inactive); in assay [11] (at 0.0781 µM, OCI-C5x cells, with rucaparib 10 µM, 100% = cells with rucaparib alone), 123% (inactive); in [11] (at 0.0781 µM, OCI-C5x cells, without rucaparib) it was 116% (inactive). For the same molecule, the viability in assay [11] (at 0.0781 µM, OCI-P5x cells, with rucaparib 20 µM, 100% = cells with rucaparib alone) was 106% (inactive); in [11] (at 0.0781 µM, OCI-P5x cells, without rucaparib) it was 103% (inactive); in [11] (at 0.313 µM, OCI-C5x cells, with rucaparib 10 µM, 100% = cells with rucaparib alone), 125% (inactive); in [11] (at 0.313 µM, OCI-C5x cells, without rucaparib) it was 127% (inactive); in assay [11] (at 0.313 µM, OCI-P5x cells, with rucaparib 20 µM, 100% = cells with rucaparib alone), 108% (inactive); in assay [11] (at 0.313 µM, OCI-P5x cells, without rucaparib) it was 104% (inactive). Moreover, the viability in assay [11] (at 1.25 µM, OCI-C5x cells, with rucaparib 10 µM, 100% = cells with rucaparib alone) was 133% (inactive); in assay [11] (at 1.25 µM, OCI-C5x cells, without rucaparib), 116% (inactive); in assay [11] (at 1.25 µM, OCI-P5x cells, with rucaparib 20 µM, 100% = cells with rucaparib alone), 108% (inactive); in [11] (at 1.25 µM, OCI-P5x cells, without rucaparib) it was 104% (inactive); in assay [11] (at 5 µM, OCI-C5x cells, with rucaparib 10 µM, 100% = cells with rucaparib alone), 158% (inactive); in assay [11] (at 5 µM, OCI-C5x cells, without rucaparib) it was 149% (inactive). Also, the viability is 97.4% (active) in assay [11] (at 5 µM, OCI-P5x cells, with rucaparib 20 µM, 100% = cells with rucaparib alone) and 99.8% (active) in assay [11] (at 5 µM, OCI-P5x cells, without rucaparib).

Turning to `CN(C)c1ccccc1CN1CCCN(Cc2ccccc2N(C)C)C1c1ccncc1`, the AC50 in [1] was 26.3 µM (active); in assay [2], 20.9 µM (active). For the same molecule, the result in assay [4], in [5] and in [7] was inactive. The molecule further gave an SSMD in assay [9] of 1.08. This molecule also yielded a cell count in assay [9] of 6990. Also, the plate-normalised HSF1 focus index in [9] is 1.07 (inactive).

Turning to `C=CC[N+]1([C@H]2C[C@H]3[C@@H]4CC[C@H]5C[C@H](O)[C@@H](N6CCOCC6)C[C@]5(C)[C@H]4CC[C@]3(C)[C@H]2OC(C)=O)CCCC1`, the outcome in assay [1], in assay [2], in assay [3], in assay [6] and in [7] was inactive. Besides, the fold change in assay [8] (setting [12]) is 0.847 (inactive); in assay [8] (setting [13]), 1.54. Moreover, the values for the cell count in assay [8] (setting [14]) and in assay [8] (setting [15]) were 9100 and 10700, respectively. For the same molecule, the figures for the z-score in [10] (setting [16]) and in [10] (setting [17]) were 0.124 (inactive) and -0.444, respectively.

As for `O=C(O)CCNc1cc(N2CCc3ccccc3CC2)nc(-c2ccccn2)n1`, the molecule was classed as inactive in [1], in [2], in assay [3], in assay [4], in assay [5] and in assay [6]. Also, the molecule was called inactive in assay [7].

On to `Cc1cc(-c2ncc(CC(=O)Nc3ccc(-c4cnccn4)cn3)cc2C)ccn1`, for which the call in assay [1], in assay [2], in [3], in [5] and in assay [7] was inactive. For the same molecule, the fold change was 0.911 (inactive) in assay [8] (setting [12]) and 0.406 in assay [8] (setting [13]). The cell count in assay [8] (setting [14]) is 6130; in assay [8] (setting [15]) it was 6730. Moreover, the z-score in assay [10] (setting [16]) was -0.348 (inactive); in assay [10] (setting [17]) it was 0.85.
